Experimental data from PubChem BioAssay (NCI).
About 83,000 compounds went through this panel and 20% of them were active in at least one assay; those are over-represented in the sample as a whole.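 Percent growth is the endpoint: 0 to 100 indicates growth inhibition (40 means 60% inhibition), 0 means no net growth, and negative values indicate cell death.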 Unmarked numbers belong to inactive results. Active and inactive are the calls of the source.

Test system: T-47D breast
Assay: NCI-60 one-dose screen, 48 h (100 = growth as untreated, 0 = no growth, -100 = all killed)
Settings: 10 µM unless noted
Description: Growth inhibition of the T-47D human tumor cell line is measured as a screen for anti-cancer activity. Cells are grown in 96 well plates and exposed to the test compound for 48 hours. Compounds are tested at a single concentration, which is 10^-5 M for most compounds. The reported endpoint is percent growth (GI% or GIPRCNT), where numbers from 0 - 100% represent growth inhibition, and numbers from -100% - 0 represent cell death. For example, a value of 40 represents 60% growth inhibition. A value of 0 means no net growth occurred over the course of the experiment. A value of -40 indicates 40% of cells at the beginning of the experiment died by the end of the experiment. A value of -100 means all cells are dead at the end of the experiment.
NCI-60 Human Tumor Cell Lines Screen was performed using the standard one-dose NCI protocol, which is described in more detail at https://dtp.cancer.gov/discovery_development/nci-60/default.htm.
Compounds with GIPRCNT values below 10 were considered active. Activity score was based on GIPRCNT using the following formula: […]
Score is 0 for GIPRCNT values of 100 or above, 50 for GIPRCNT values of 0, and 100 for GIPRCNT values of -100.

First: CC[N+](CC)(CCCC(C)[N+]1(Cc2ccccc2)C(C)=CC=C1C)Cc1ccccc1 (stereo not given)
Second: c1ccc(Cn2nc3c(c2-c2ccccc2)-c2oncc2CC3)cc1
The growth of the first is lower: 77.7% for the first, 80.9% for the second.

Compared with `CCc1c(Nc2ccc(C)cc2)[nH]c(N)nc1=S`, `CCc1c(Nc2ccc(C)cc2)nc(N)[nH]c1=O` is higher in growth: 90.1% for the first, 96.4% for the second.

First: Cc1n[nH]c(C)c1-c1c(C)n[nH]c1C
Second: COc1cc2nc(Cc3ccc(C)cc3)[nH]c(=O)c2cc1OC
The growth of the first is lower: 18.7% for the first, 107% for the second.

First: COc1ccc(NC(=O)c2sc3nc(C)c(C(O)c4ccc(OC)cc4)cc3c2N)cc1 (stereo not given)
Second: COc1ccc(Nn2c(SCC(=O)Nc3nc(-c4ccc(Cl)cc4)cs3)nc(C)c2C)cc1
The growth of the first is higher: 56.8% for the first, 32.9% for the second.

Going from `COc1cc(C2CC(c3cccc(Nc4ccncc4)c3)=NN2c2ccc(Cl)cc2)cc(OC)c1OC` (stereo not given) to `COc1cc(C2CC(c3cccc(Nc4ccncc4)c3)=NN2c2cc(Cl)cc(Cl)c2)cc(OC)c1OC` (stereo not given), the growth falls from 71.3% to 26.7%.

Going from `CC(=O)[C@@H]1CC[C@]2(C(=O)n3ccnc3)CC[C@]3(C)[C@H](CC[C@@H]4[C@@]5(C)Cc6c([nH]c7ccccc67)C(C)(C)[C@@H]5CC[C@]43C)[C@@H]12` to `CC(=O)O[C@]1(C(C)=O)CC[C@H]2[C@@H]3C=C(Cl)C4=CC(=O)CC[C@]4(C)[C@H]3CC[C@@]21C`, the growth rises from 78% to 97.1%.

Going from `Cc1ccc(/C=C/C(=O)c2ccc(N)cc2)c(C)c1` to `COc1ccc(C(=O)/C=C/c2ccc(OCc3ccccc3)c(OC)c2)cc1OC`, the growth falls from 101% to 47.4%.

First: COc1ccc(-c2nc3sccn3c2/C=C/C(=O)c2cc(OC)c(OC)c(OC)c2)cc1
Second: COc1cc(/C=C2\C(=O)N(Cc3ccc(Cl)cc3)c3ccccc32)cc(OC)c1OC
The growth of the first is lower: 30.5% for the first, 32.1% for the second.

Going from `COc1ccc2c(/C=C3/C(=O)NC(=S)NC3C)cc(=O)oc2c1` (stereo not given) to `COc1ccc(/C=C/c2n[nH]c3ccc(N4CCOC4=O)cc23)cc1`, the growth falls from 88% to 17.6%.

Compared with `Clc1ccc(N2N=C(c3cccc(Nc4ccncc4)c3)CC2c2ccc3c(c2)OCO3)cc1` (stereo not given), `Clc1ccc(C2CC(c3cccc(Nc4ccncc4)c3)=NN2c2ccccc2)cc1` (stereo not given) is lower in growth: 82.2% for the first, 58.6% for the second.

Going from `O=C(N/N=C/c1ccncc1)c1ccccc1Nc1cccc(C(F)(F)F)c1` to `FC(F)(F)c1cccc(Oc2ccc(Nc3ncnc4ccc(OCCCN5CCOCC5)cc34)cc2Cl)c1`, the growth falls from 58.2% to 32.7%.

Compared with `COc1ccc(NS(=O)(=O)c2ccc(C)cc2)c([N+](=O)[O-])c1`, `N#Cc1cc(-c2nc3ccccc3s2)c(=O)n(NS(=O)(=O)c2ccc(Cl)cc2)c1N` is higher in growth: 93.5% for the first, 96.6% for the second.

Going from `c1ccc(-c2nn(-c3ccccc3)[n+](-c3cccc4ccccc34)n2)cc1` to `COc1ccccc1/C=C1\COc2ccc(-c3ccccc3)cc2C1=O`, the growth falls from 25% to 14%.

Going from `O=C1CCCCCCCCC(O)C(O)CCCC(c2cccs2)O1` (stereo not given) to `Cc1c(C2=CCCCC2)c2ccccn2c1C(=O)c1cccc(S(=O)(=O)N2CCOCC2)c1`, the growth rises from 71.8% to 79.3%.

Compared with `COc1cccc(CNCCN2C(=O)c3ccc4c5c(ccc(c35)C2=O)C(=O)N(CCNCc2cccc(OC)c2)C4=O)c1`, `COc1ccc(C2CC(n3nnnc3-c3ccccc3)=NN2)cc1` (stereo not given) is lower in growth: 97.4% for the first, 46.3% for the second.

First: CC(=O)NCCCS(=O)(=O)O
Second: COC(=O)CCCCCCCCC1(C)C=CC(C(C)O)=CC1 (stereo not given)
The growth of the first is higher: 102% for the first, 99.9% for the second.

First: CSc1nnc2c(=O)n(C)c(=O)n(C)c2n1
Second: O=C1OC(=O)C2C1CC=CC2c1ccccc1 (stereo not given)
The growth of the first is higher: 97.5% for the first, 91.5% for the second.

In the case of `C(=N\Nc1ncc(-c2cc3cc4c(cc3o2)OCO4)s1)/c1c[nH]c2ccccc12`, the growth is reported as -3.93% (active).
In the case of `CCc1nc(C)cn1C(=O)OCc1nc2nc(Cl)nc(N3CCOCC3)c2[nH]1`, the growth is reported as -47.9% (active).
In the case of `Cc1c2c(cc[n+]1Cc1ccc(F)cc1)c1ccc(OCc3cccc(F)c3)cc1n2Cc1cccc(F)c1`, the growth is reported as -75.8% (active).
`COC(=O)C1=C(C(=O)ONCCN(C)C)C2C=CC1(C(Cc1ccccc1)Nc1ccc(F)cc1)O2` (stereo not given) was tested, and the growth was -0.816% (active).
For `Clc1nc(Cl)c2ncn(CC3(Cn4cnc5c(Cl)nc(Cl)nc54)COC3)c2n1`, the growth was -61.7% (active).
`Cc1c2c(cc[n+]1Cc1ccccc1)c1ccc(OCC3CCCCC3)cc1n2CC1CCCCC1` was tested, and the growth was -74.1% (active).
